Calls of active or inactive are those of the source.

We go through five compounds from PubChem BioAssay.

In experiment [1] the target is Albumin (Bos taurus) (UniProt P02769). Briefly: bovine serum albumin binders on microarray, profiling panel, artefact control for SMM control protein annotation, biochemical, small-molecule microarray, Alexa647 label, 635/667 nm fluorescence (AID 1118).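 Also: score merges 667 nm emission intensity and signal-to-noise per printed compound spot.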 The note with it: BSA-A647 binding, fluorescence 635 nm, higher = more signal.
A short description of experiment [2]: small-molecule microarray binders of probe aXIP, primary screen, biochemical, NeuroSMM set, 635/667 nm fluorescence (AID 1119).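 Also: probe is the protein aXip251-270 applied at 1 µg/mL to compound-printed slides; binding of probe to printed compounds measured as 667 nm fluorescence plus signal to noise.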 The settings on record: higher = more signal, called active from +8 up or from −8 down.
Experiment [3] in a line: small-molecule binders of probe aNOTCH3, primary screen, biochemical, small-molecule microarray, 635/667 nm fluorescence (AID 1120).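 Also: probe is a biotin-tagged antibody raised against NOTCH3 rather than NOTCH3 protein; score merges spot fluorescence near 667 nm with spot signal to noise.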 The note with it: higher = more signal.
Experiment [4] is described as follows: small-molecule binders of probe aNOTCH2, primary screen, biochemical, small-molecule microarray, 635/667 nm fluorescence (AID 1121).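 Also: score merges feature fluorescence read at 667 nm with its signal to noise.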 The note with it: higher = more signal.
Experiment [5] has as its target Carbonic anhydrase 2 (Homo sapiens) (UniProt P00918). Briefly: CAII small-molecule binders, profiling panel, biochemical, small-molecule microarray, Alexa647-labelled CAII (AID 1122). The settings on record: CAII-A647 binding fluorescence, higher = more signal.
The nature of experiment [6]: COS7 lysate on small-molecule microarray, probe aHis, 635 nm (AID 1123).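 Also: z-score combines 667nm fluorescence intensity with signal-to-noise per printed compound spot.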 The note with it: COS7 cell lysate, fluorescence, higher = more signal.
Experiment [7] is described as follows: compound binding in COS7 lysate, probe aLAP1, primary screen, cell lysate, small-molecule microarray (AID 1124).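 Also: lysate comes from COS7 cells expressing LAP1 and is applied at 0.3 µg/mL; score merges spot fluorescence near 667 nm with signal-to-noise over triplicate slides.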 The note with it: probe aLAP1, fluorescence, higher = more signal.
The test system of experiment [8] is Sam68 (KHDRBS1). Briefly: Sam68 small-molecule binders, primary screen, biochemical, small-molecule microarray, 635 nm fluorescence (AID 1125).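 Also: score merges 667 nm channel intensity with signal to noise over triplicate slides.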 The settings on record: small-molecule microarray binding, higher = more signal.
Experiment [9] relates to Chordin-like protein 2 (CHRDL2). Briefly: CHRDL2 small-molecule binders, primary screen, biochemical, small-molecule microarray, 635 nm fluorescence (AID 1126).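 Also: printed compound slides probed with Chrdl2 protein at 4 µg/mL for 1 h at 4 C; score merges 667 nm emission intensity with signal to noise over three replicate slides.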 The note with it: small-molecule microarray binding, fluorescence 635 nm; higher = more signal.
For experiment [10], the target named is Concanavalin-A (Canavalia ensiformis) (UniProt P02866). Briefly: ConA small-molecule binders, primary screen, artefact control for SMM control protein annotation, biochemical, small-molecule microarray, Alexa647 label, 635 nm (AID 1127).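 Also: z combines 667 nm emission intensity with signal-to-noise across three replicate slides.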 The note with it: ConA-A647 binding fluorescence, higher = more signal.
Experiment [11] is described as follows: anti-His antibody binders, primary screen, artefact control for SMM control protein annotation, biochemical, small-molecule microarray, 635 nm fluorescence (AID 1128).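 Also: score merges feature fluorescence with signal-to-noise for each printed compound spot.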 The settings on record: anti-His Alexa647 antibody binding, higher = more signal.
Experiment [12] deals with Human papillomavirus type 1a E7 protein (residues 1-88). Briefly: HPV1a E7 small-molecule binders, primary screen, biochemical, small-molecule microarray, residues 1-88, 635 nm (AID 1129). The settings on record: small-molecule microarray binding, fluorescence 635 nm; higher = more signal.
For experiment [13], the target named is Focal adhesion kinase 1 (Homo sapiens) (UniProt Q05397). Briefly: small-molecule microarray binders of FAK, primary screen, biochemical, 635/667 nm fluorescence, BSA, DTT (AID 1130).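 Also: composite of spot emission at 667 nm and signal to noise over triplicate slides.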 The settings on record: PTK2 binding, 635 nm fluorescence, higher = more signal.
Experiment [14] relates to Fibrinogen (Alexa647-labelled). Briefly: fibrinogen binders on compound microarrays, profiling panel, artefact control for SMM control-protein annotation, biochemical, small-molecule microarray, 635/667 nm fluorescence (AID 1131).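 Also: z-score merges 667 nm fluorescence with per-spot signal-to-noise over triplicate slides.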 The note with it: fibrinogen-A647 binding fluorescence, higher = more signal.
Experiment [15] has as its target Follistatin (Homo sapiens) (UniProt P19883). Briefly: follistatin binders on small-molecule microarrays, primary screen, biochemical, small-molecule microarray, 635/667 nm fluorescence (AID 1132). The note with it: FST binding, 635 nm fluorescence, higher = more signal.
Experiment [16] has as its target Fibroblast growth factor 2 (Homo sapiens) (UniProt P09038). Briefly: FGF2 binders on small-molecule microarrays, primary screen, biochemical, small-molecule microarray, 635/667 nm fluorescence (AID 1133). The note with it: small-molecule microarray binding, FGF2, fluorescence 635/667; higher = more signal.
Experiment [17] is described as follows: mitochondrial membrane potential change in A549 cells, profiling panel, cell-based, JC-1 fluorescence, basal, 24 h, 100 nL (AID 1138).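 Also: A549 lung adenocarcinoma cells under basal conditions with no added stimulus; test concentration not given here.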 The note with it: higher = more signal.
Experiment [18] deals with Lefty1. Briefly: Lefty1 binders on small-molecule microarrays, primary screen, biochemical, small-molecule microarray, 635/667 nm fluorescence (AID 1139). The note with it: small-molecule microarray binding, fluorescence 635/667; higher = more signal.
Experiment [19] concerns wheat germ agglutinin (Triticum aestivum), Alexa647-labelled. Briefly: wheat germ agglutinin binders on compound microarrays, profiling panel, artefact control for SMM control-protein annotation, biochemical, small-molecule microarray, 635/667 nm fluorescence (AID 1140).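 Also: score merges 667 nm feature emission with signal to noise over triplicate slides.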 The settings on record: WGA-A647 binding, 635 nm fluorescence, higher = more signal.
For experiment [20], the target named is Luciferin 4-monooxygenase (Photinus pyralis) (UniProt P08659). Briefly: firefly luciferase enzyme inhibitors, primary screen, biochemical, luminescence, purified enzyme, 2006 set (AID 1141).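 Also: cell-free assay with purified firefly luciferase at 100 ng per well in PBS; test concentration not given here.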 The settings on record: SteadyGlo luminescence, 30 min, higher = more signal, called active from +8 up or from −8 down.
Luciferin 4-monooxygenase (Photinus pyralis), sequence (P08659 whole entry, looked up): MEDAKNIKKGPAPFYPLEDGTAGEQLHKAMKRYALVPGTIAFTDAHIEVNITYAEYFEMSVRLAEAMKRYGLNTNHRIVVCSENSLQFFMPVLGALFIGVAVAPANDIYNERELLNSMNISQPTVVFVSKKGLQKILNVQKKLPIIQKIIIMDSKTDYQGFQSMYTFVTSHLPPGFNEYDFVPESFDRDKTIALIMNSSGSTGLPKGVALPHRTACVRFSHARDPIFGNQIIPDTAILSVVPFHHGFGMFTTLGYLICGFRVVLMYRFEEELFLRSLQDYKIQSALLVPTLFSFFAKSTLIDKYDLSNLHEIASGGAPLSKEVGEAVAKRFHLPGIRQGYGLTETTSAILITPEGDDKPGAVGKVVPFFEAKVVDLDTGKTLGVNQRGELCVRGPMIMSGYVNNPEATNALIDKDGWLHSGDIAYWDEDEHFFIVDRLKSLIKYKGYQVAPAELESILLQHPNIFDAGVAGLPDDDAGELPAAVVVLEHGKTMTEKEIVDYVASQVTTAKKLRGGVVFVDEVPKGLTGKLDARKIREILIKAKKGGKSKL

Follistatin (Homo sapiens), sequence (P19883 whole entry, looked up): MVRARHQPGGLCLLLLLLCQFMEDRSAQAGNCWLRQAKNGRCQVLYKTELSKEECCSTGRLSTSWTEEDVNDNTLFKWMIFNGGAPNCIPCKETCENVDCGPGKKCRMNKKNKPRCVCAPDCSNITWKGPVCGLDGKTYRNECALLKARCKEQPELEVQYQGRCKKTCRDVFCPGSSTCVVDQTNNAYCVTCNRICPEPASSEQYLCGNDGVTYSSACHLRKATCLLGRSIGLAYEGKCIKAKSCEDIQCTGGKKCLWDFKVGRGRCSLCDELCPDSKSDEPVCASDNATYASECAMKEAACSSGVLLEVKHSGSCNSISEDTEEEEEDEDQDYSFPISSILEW
Albumin (Bos taurus), sequence (P02769 whole entry, looked up): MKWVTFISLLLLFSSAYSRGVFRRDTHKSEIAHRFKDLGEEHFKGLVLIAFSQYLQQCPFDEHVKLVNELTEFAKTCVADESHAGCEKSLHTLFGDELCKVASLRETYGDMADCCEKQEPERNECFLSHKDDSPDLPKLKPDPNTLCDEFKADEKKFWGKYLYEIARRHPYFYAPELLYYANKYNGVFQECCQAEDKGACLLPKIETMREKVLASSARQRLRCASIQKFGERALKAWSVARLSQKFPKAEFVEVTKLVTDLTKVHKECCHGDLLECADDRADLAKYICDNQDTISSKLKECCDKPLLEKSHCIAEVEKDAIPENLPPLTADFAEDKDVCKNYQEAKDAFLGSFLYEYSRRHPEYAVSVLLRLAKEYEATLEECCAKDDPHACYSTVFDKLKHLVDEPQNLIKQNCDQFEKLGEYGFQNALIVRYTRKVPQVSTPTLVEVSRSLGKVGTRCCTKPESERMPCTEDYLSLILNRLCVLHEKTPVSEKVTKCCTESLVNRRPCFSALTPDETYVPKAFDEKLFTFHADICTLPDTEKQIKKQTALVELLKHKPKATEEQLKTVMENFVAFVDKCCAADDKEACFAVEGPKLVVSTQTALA
Fibroblast growth factor 2 (Homo sapiens), sequence (P09038 whole entry, looked up): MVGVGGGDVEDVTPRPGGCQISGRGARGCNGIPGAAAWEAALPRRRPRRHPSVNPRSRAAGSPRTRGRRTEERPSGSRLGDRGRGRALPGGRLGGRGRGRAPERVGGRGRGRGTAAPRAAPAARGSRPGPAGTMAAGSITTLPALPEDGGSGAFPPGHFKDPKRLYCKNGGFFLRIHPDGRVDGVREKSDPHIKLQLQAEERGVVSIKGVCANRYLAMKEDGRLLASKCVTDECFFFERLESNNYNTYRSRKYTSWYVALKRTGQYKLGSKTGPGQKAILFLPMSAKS
Focal adhesion kinase 1 (Homo sapiens), sequence (Q05397 whole entry, looked up): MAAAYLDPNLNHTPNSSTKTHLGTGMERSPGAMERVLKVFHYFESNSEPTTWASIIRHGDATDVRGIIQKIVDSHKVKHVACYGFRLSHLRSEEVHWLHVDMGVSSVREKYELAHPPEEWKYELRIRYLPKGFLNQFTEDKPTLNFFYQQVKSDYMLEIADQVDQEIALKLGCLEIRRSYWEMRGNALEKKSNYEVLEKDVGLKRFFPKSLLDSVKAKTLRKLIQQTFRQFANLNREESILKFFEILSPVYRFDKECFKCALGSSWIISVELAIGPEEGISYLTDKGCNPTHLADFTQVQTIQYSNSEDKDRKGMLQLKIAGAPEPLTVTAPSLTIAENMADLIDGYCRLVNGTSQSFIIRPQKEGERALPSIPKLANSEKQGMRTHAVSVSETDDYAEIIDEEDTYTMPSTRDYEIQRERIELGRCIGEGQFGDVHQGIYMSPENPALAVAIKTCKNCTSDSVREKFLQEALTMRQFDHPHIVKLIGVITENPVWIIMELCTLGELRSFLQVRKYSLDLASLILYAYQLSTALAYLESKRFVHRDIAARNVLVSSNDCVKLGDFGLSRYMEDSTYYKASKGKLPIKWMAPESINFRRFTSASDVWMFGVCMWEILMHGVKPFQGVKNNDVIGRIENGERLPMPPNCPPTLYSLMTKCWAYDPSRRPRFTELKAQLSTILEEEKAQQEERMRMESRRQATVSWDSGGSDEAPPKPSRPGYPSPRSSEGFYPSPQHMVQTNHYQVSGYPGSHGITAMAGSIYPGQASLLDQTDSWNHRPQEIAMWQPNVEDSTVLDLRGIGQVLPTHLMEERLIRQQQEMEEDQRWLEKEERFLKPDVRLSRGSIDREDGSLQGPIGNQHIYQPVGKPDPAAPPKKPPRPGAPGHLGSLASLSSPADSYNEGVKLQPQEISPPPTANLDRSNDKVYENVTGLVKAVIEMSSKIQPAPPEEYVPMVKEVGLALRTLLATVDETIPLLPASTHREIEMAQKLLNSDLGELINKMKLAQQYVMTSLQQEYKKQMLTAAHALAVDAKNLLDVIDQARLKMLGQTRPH
Concanavalin-A (Canavalia ensiformis), sequence (P02866 whole entry, looked up): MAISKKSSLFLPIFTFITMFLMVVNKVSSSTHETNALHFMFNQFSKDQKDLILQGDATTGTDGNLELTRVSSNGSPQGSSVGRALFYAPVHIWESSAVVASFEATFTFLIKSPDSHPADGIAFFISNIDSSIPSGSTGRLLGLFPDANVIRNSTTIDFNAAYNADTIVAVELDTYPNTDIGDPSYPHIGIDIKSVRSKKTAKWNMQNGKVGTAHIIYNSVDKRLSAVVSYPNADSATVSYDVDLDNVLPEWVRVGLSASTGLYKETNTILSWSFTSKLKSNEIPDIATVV

Regarding `COc1ccccc1CN1C(=O)c2ccccc2[C@@]2(Cc3ccccc3N(CC(C)C)C2=O)[C@@H]1c1ccc(CO)cc1`, the composite z-score in experiment [1] is -0.119; in [3], -0.211; in experiment [4] it was -0.143; in experiment [5], -0.137; in experiment [6], 0.19; in experiment [7] it was 0.249. Further, the composite z-score in [8] is 0.253; in experiment [9], -0.238; in experiment [10] it was 0.277; in [11] it was -0.259; in [12], -0.827; in [13], -0.362. The composite z-score in experiment [14] was -0.705; in experiment [15], -0.114; in experiment [16], -0.556; in experiment [18] it was -0.0355; in experiment [19] it was -0.219. Moreover, in [2], the composite Z-score was 0.188 (inactive). The z-score in experiment [17] was 0.379; in experiment [20], -0.35 (inactive).
For `CCCC[C@@H]1C[C@H]1[C@@H](NC(=O)c1ccco1)c1ccc(-c2ccccc2)cc1`, the composite z-score in experiment [1] was 0.0697; in experiment [3], 0.0155; in [4], 0.0474; in experiment [5], 0.344; in [6] it was -0.66; in experiment [7], -0.305. Besides, the composite z-score in experiment [8] was 0.325; in experiment [9], -0.33; in experiment [10], 0.163; in experiment [11] it was 0.633; in experiment [12], 0.665; in experiment [13], 0.218. In addition, the composite z-score in experiment [14] is -0.275; in experiment [15], 0.038; in [16] it was -0.199; in experiment [18] it was -0.0072; in experiment [19] it was 0.124. Also, the composite Z-score in experiment [2] is 0.572 (inactive). Besides, the z-score was -1.12 in experiment [17] and 1.01 (inactive) in experiment [20].
For the compound `COCCOC(=O)N1C(=O)[C@@]2(c3cc(C#CCC(C(=O)OC)C(=O)OC)ccc31)[C@H](c1ccccc1OCCO)N1[C@H](c3ccccc3)[C@H](c3ccccc3)OC(=O)[C@H]1[C@@H]2C(=O)NC[C@H](O)c1ccccc1`, the composite z-score was -0.841 in [1]; 0.164 in experiment [3]; 0.0568 in experiment [4]; 0.483 in experiment [5]; 1.47 in experiment [6]; 0.412 in experiment [7]. For the same compound, the composite z-score was determined as 1.3 in experiment [8]; 0.972 in experiment [9]; 1.16 in experiment [10]; 1.33 in experiment [11]; 1.15 in experiment [12]; 0.9 in experiment [13]. In addition, the composite z-score is 0.749 in experiment [14]; 1.37 in [15]; 1.83 in experiment [16]; 1.41 in [18]; 0.339 in [19]. The composite Z-score in experiment [2] was 0.577 (inactive). For the same compound, the z-score in [17] was -0.671; in experiment [20], -0.182 (inactive).
As for `O=C1C2C=CC(C(O)c3cc(C(F)(F)F)cc(C(F)(F)F)c3)N(n3cnnc3)C2C(=O)N1Cc1ccccc1` (stereo not given), the composite z-score was 0.184 in experiment [1]; -0.0391 in [3]; 0.392 in experiment [4]; 0.68 in experiment [5]; 1.58 in [6]; -0.0088 in [7]. For the same compound, the composite z-score in experiment [8] was 0.824; in experiment [9] it was -1.04; in [10] it was 0.516; in experiment [11], 0.955; in experiment [12] it was -0.269; in experiment [13] it was -0.176. Further, the composite z-score in experiment [14] was 0.889; in experiment [15] it was -0.192; in experiment [16], -0.794; in [18], -0.264; in [19] it was 1.05. Besides, in experiment [2], the composite Z-score is -0.0461 (inactive). The figures for the z-score in experiment [17] and in [20] were -1.57 and 1.46 (inactive), respectively.
Take `C=C[C@H](OC)[C@@H](OC(=O)Nc1ccc(OC)cc1)c1ccc(O)c(F)c1`: the composite z-score was -1.15 in experiment [1]; -0.333 in experiment [3]; -0.217 in [4]; 0.562 in [5]; 2.28 in experiment [6]; 0.953 in experiment [7]. The composite z-score in [8] was 0.96; in experiment [9] it was -1.85; in experiment [10], -1.15; in experiment [11] it was 2.08; in experiment [12] it was 0.424; in experiment [13], -0.585. The composite z-score in experiment [14] was -1.5; in [15] it was -1.07; in [16] it was -1.23; in experiment [18], -0.288; in experiment [19] it was -1.28. The composite Z-score in experiment [2] was 0.111 (inactive). Further, the figures for the z-score in experiment [17] and in experiment [20] were -0.944 and -6.53 (inactive), respectively.
